Reference: PubChem BioAssay
Activity calls are given as the source filed them.

How the values were obtained:
[1] = small molecules captured by biotinylated probe aFSTL3 – biochemical, small-molecule microarray, fluorescence 635/667, stem cell growth factor project, primary screen (AID 1064); conditions: higher = more signal;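 further: measures binding of the biotinylated anti-FSTL3 antibody to printed compounds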
[2] = binders from COS7 lysate, DM2A8 probe, primary screen, torsin A project, cell lysate, small-molecule microarray, fluorescence 635/667 (AID 1065); conditions: higher = more signal, COS7 lysate expressing mutant human TOR1A
[3] = small molecules captured by biotinylated probe aFGF2 – biochemical, small-molecule microarray, fluorescence 635/667, stem cell growth factor project, primary screen (AID 1067); conditions: higher = more signal;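 further: measures binding of biotinylated aFGF2 protein to printed compounds on slides; z-score merges feature fluorescence and signal-to-noise across triplicate slides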
[4] = small molecules captured by biotinylated probe aFGF10 – biochemical, small-molecule microarray, fluorescence 635/667, stem cell growth factor project, primary screen (AID 1071); conditions: higher = more signal;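 further: score merges 667 nm spot intensity and signal to noise from triplicate slides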
[5] = biological target: Neurogenic locus notch homolog protein 2 (Homo sapiens) (UniProt Q04721); assay: small molecules binding Notch2 protein – biochemical, small-molecule microarray, 635 nm fluorescence, stem cell growth factors, primary screen (AID 1073); conditions: higher = more signal
[6] = biological target: Pro-neuregulin-1, membrane-bound isoform (Homo sapiens) (UniProt Q02297); assay: small molecules binding neuregulin-1 protein – biochemical, small-molecule microarray, fluorescence 635/667, psychiatric disease protein project, primary screen (AID 1075); conditions: NRG1 binding, 635 nm fluorescence, higher = more signal;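 further: score combines 667 nm spot fluorescence with signal to noise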
[7] = system: Neuregulin-1 EGF-like domain; assay: small molecules binding NRG1 EGF domain – biochemical, small-molecule microarray, 635 nm fluorescence, primary screen (AID 1081); conditions: higher = more signal;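 further: binding of the protein to compounds printed on small-molecule microarray slides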
[8] = FRG1 expression reporter modulators in myotubes – cell-based, C2C12 myotubes, firefly/Renilla luciferase, luminescence, FRG1 inhibition for FSHD, primary screen (AID 1084); conditions: FRG1 promoter luciferase, higher = more signal, called active from +8 up or from −8 down
[9] = small molecules captured by biotinylated probe aFST – biochemical, small-molecule microarray, fluorescence 635/667, stem cell growth factor project, primary screen (AID 1086); conditions: higher = more signal;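 further: score merges 667 nm fluorescence with signal-to-noise of each printed compound spot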
[10] = binders of probe aHhip on microarray, primary screen, stem cell growth factor project, biochemical, small-molecule microarray, fluorescence 635/667 (AID 1087); conditions: higher = more signal;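 further: score merges spot fluorescence at 667nm with spot signal to noise ratio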
[11] = system: PRMT1 (protein arginine N-methyltransferase 1); assay: small molecules binding arginine methyltransferase PRMT1 – biochemical, small-molecule microarray, 635 nm fluorescence, primary screen (AID 1088); conditions: higher = more signal;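 further: binding of Prmt1 protein to compounds spotted on small-molecule microarray slides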
[12] = growth effects on S. cerevisiae YJM789 – YJM789 clinical isolate, OD600, 24 h, basal, primary screen (AID 1089); conditions: higher = more signal, called active from +8 up or from −8 down;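 further: growth of clinical yeast isolate S. cerevisiae YJM 789 seeded 1000 cells per well; test concentration not given here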
[13] = S. pombe growth modifiers, basal conditions – strain 972, OD600, 24 h, no modulator, primary screen (AID 1090);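 further: basal condition with compound alone and no growth modifier present; test concentration not given here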; conditions: S. pombe 972 growth, higher = more signal, called active from +8 up or from −8 down
[14] = budding yeast growth modifiers under rapamycin – strain BY4716, OD600, 96 h, primary screen (AID 1091); further: test concentration not given here; conditions: S. cerevisiae BY4716 + rapamycin, higher = more signal, called active from +8 up or from −8 down
[15] = biological target: Torsin-1A-interacting protein 2 (Homo sapiens) (UniProt Q8NFQ8); assay: small molecules binding lysate-expressed LULL1 – cell lysate, human LULL1 lysate, 635/667 nm fluorescence, primary screen (AID 1092); conditions: small-molecule microarray, hLULL1 lysate binding, 635 nm fluorescence; higher = more signal;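 further: probe is lysate of COS7 cells overexpressing human LULL1; score merges per-feature 667 nm fluorescence with signal-to-noise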
[16] = optical density change of DRC41 E. coli – strain DRC41, OD650, 24 h, E. coli filamentation project, primary screen (AID 1093);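 further: MC1000 strain lacking acrAB efflux and sulA so SOS filamentation is blocked; test concentration not given here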; conditions: E. coli DRC41 growth, higher = more signal, called active from +8 up or from −8 down
[17] = probe aLefty2 binding to arrayed compounds – biochemical, biotinylated probe, 635/667 nm fluorescence, primary screen (AID 1094); conditions: small-molecule microarray, higher = more signal;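 further: score merges spot fluorescence near 667 nm with spot signal-to-noise ratio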
[18] = system: Noggin (protein binding on small-molecule microarray); assay: small molecules binding Noggin protein – biochemical, 635/667 nm fluorescence, primary screen (AID 1095); conditions: 635 nm fluorescence, higher = more signal;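 further: score merges 667 nm feature fluorescence with signal to noise over triplicate slides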
[19] = biological target: Neurogenic locus notch homolog protein 3 (Homo sapiens) (UniProt Q9UM47); assay: small molecules binding NOTCH3 protein – biochemical, 635/667 nm fluorescence, primary screen (AID 1096); conditions: small-molecule microarray, 635 nm fluorescence, higher = more signal
[20] = probe aEGFR binding to arrayed compounds – biochemical, biotinylated probe, 635/667 nm fluorescence, primary screen (AID 1097); conditions: small-molecule microarray, higher = more signal;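 further: probe is a biotinylated anti-EGFR antibody binding compounds printed on slides; score combines fluorescence near 667 nm and signal to noise of each spot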

Sequence of Pro-neuregulin-1, membrane-bound isoform (Homo sapiens) (Q02297 whole entry, looked up, the tested form may be a part, canonical isoform): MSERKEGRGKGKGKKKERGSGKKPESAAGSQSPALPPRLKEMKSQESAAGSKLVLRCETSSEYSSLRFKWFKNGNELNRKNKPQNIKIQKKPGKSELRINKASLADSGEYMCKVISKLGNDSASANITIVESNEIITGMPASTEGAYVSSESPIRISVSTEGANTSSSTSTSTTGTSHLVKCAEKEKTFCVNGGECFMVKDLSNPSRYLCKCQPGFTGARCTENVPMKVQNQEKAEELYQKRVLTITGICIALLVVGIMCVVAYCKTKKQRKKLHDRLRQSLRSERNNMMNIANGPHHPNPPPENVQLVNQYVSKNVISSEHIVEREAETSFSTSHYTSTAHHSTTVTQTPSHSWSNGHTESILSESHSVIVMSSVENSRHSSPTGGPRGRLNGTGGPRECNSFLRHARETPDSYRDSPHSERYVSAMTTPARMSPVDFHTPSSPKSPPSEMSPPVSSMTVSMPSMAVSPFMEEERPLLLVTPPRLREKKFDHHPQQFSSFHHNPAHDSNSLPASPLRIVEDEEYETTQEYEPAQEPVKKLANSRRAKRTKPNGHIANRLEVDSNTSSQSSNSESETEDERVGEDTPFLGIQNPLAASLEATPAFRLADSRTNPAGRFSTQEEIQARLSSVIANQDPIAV
Sequence of Neurogenic locus notch homolog protein 3 (Homo sapiens) (Q9UM47 whole entry, looked up): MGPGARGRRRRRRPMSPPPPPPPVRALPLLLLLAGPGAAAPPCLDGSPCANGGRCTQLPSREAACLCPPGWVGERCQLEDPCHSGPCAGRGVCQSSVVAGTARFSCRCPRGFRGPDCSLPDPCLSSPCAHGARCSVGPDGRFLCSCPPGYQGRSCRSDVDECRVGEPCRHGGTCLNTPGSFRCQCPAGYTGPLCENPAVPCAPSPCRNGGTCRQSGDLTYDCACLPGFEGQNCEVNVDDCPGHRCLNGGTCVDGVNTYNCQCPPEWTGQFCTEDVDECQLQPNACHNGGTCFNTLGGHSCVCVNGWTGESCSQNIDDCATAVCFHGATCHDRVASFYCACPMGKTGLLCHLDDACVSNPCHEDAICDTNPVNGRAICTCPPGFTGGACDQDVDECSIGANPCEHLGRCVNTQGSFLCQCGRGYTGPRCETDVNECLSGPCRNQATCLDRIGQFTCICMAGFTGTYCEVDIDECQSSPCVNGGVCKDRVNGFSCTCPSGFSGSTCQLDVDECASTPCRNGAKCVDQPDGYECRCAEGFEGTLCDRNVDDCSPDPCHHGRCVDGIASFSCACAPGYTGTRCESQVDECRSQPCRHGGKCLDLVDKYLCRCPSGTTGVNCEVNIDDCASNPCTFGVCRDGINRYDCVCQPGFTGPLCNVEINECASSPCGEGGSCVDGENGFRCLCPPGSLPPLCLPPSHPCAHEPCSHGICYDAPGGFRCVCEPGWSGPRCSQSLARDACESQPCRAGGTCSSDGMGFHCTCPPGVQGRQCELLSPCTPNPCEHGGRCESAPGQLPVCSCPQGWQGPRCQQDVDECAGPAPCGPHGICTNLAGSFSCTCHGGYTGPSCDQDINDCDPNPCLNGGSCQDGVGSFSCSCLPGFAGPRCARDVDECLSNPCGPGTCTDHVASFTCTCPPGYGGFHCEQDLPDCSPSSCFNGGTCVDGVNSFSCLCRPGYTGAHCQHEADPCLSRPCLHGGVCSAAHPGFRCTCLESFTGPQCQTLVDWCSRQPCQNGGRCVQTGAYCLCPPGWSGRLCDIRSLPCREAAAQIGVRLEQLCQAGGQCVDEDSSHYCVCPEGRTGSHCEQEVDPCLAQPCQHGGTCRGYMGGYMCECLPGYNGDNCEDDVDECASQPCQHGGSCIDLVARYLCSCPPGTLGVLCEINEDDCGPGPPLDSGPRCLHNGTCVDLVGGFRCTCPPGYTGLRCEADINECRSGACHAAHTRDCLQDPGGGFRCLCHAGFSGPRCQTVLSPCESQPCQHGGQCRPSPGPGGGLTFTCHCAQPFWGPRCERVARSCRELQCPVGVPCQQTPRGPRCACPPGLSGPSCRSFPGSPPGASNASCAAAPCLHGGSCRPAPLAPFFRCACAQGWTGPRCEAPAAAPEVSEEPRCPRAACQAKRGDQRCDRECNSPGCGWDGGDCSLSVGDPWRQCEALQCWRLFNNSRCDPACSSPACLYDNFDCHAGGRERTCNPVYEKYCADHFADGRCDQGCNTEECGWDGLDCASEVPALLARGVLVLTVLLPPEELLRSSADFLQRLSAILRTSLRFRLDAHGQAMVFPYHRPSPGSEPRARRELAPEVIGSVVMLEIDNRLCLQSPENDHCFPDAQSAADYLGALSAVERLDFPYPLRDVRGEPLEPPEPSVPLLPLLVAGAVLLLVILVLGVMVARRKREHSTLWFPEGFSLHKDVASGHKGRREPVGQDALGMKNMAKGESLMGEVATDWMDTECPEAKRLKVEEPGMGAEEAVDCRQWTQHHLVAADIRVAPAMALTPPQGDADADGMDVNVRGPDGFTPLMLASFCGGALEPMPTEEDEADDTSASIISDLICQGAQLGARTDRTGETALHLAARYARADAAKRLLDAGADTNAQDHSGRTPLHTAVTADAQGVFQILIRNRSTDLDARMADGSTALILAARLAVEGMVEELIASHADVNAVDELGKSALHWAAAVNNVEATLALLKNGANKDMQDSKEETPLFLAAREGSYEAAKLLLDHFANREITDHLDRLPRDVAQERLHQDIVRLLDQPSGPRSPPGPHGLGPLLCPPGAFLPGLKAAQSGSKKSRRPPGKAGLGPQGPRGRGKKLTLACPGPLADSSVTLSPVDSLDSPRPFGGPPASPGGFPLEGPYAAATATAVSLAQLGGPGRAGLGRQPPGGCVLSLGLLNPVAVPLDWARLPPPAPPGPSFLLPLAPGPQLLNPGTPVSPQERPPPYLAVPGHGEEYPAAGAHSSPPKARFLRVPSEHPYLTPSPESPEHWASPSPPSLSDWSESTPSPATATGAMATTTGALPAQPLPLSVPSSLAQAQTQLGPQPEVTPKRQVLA
Sequence of Torsin-1A-interacting protein 2 (Homo sapiens) (Q8NFQ8 whole entry, looked up): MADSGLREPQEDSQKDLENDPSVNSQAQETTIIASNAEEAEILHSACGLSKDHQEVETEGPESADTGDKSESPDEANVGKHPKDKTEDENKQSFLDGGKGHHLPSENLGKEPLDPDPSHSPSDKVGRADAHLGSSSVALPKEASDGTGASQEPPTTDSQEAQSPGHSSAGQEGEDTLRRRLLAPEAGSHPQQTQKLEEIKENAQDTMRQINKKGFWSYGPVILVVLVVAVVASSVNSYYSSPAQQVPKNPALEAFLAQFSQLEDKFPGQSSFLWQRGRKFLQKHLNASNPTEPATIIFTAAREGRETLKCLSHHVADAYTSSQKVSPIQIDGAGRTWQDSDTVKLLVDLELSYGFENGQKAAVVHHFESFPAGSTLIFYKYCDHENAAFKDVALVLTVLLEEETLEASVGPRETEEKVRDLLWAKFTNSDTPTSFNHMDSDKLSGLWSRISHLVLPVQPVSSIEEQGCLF

| Compound | composite z-score [1] | composite z-score [2] | composite z-score [3] | composite z-score [4] | composite z-score [5] | composite z-score [6] | composite z-score [7] | z-score [8] | composite z-score [9] | composite z-score [10] | composite z-score [11] | z-score [12] | z-score [13] | z-score [14] | composite z-score [15] | z-score [16] | composite z-score [17] | composite z-score [18] | composite z-score [19] | composite z-score [20] |
| --- | --- | --- | --- | --- | --- | --- | --- | --- | --- | --- | --- | --- | --- | --- | --- | --- | --- | --- | --- | --- |
| COc1ccc([Si](C)(C)[C@H]2[C@H](CCO)O[C@@]3(C(=O)N(Cc4cccc(N5C(=O)COc6ccccc65)c4)c4ccccc43)[C@@H]2C)cc1 | 0.295 | 0.15 | -0.0877 | 0.126 | -0.298 | 0.727 | 0.828 | -2.07 (inactive) | -0.203 | -0.333 | 0.911 | 1.5 (inactive) | -0.845 (inactive) | 16.8 (active) | 0.795 | 1.98 (inactive) | -0.0021 | 0.164 | 0.14 | -0.148 |
| CN(C)C(=O)[C@@]1(CCS(=O)(=O)c2ccccc2)N=C(c2ccc(OCCCO)cc2)O[C@H]1c1ccccc1 | -0.0356 | 0.79 | 0.163 | 0.746 | 1.35 | 2.13 | 1.34 | -0.522 (inactive) | 1.52 | 0.0401 | 1.07 | -0.308 (inactive) | -0.255 (inactive) | 0.117 (inactive) | 3.51 | -0.16 (inactive) | 0.0932 | -0.135 | 1.08 | -0.0215 |
| O=C1OCC=C[C@H]2OC34C=CCN(c5ccc(Cl)cc5)C(=O)[C@H]3N(CCO)C(=O)[C@@H]4[C@@H]12 (stereo not given in full) | 0.601 | -0.515 | -0.147 | -0.0609 | -1.09 | -0.0774 | 1.04 | 0.782 (inactive) | -0.915 | -0.137 | 0.197 | -0.23 (inactive) | -0.846 (inactive) | 0.0595 (inactive) | 2.87 | -0.297 (inactive) | -0.286 | -2.04 | -0.368 | -0.321 |
| CCOC(=O)C1=C[C@@H](c2ccccc2)N(S(=O)(=O)c2ccc(C)cc2)[C@H]1c1ccccc1Cl | -0.508 | 0.544 | 0.168 | 1.1 | 1.5 | 0.264 | 0.857 | -3.26 (inactive) | 0.945 | -0.16 | 1.5 | 0.849 (inactive) | 2.19 (inactive) | 2.48 (inactive) | 2.8 | -0.518 (inactive) | 0.0935 | 0.985 | 1.06 | 0.153 |
| O=C(NCC(F)(F)F)[C@@H]1c2ccccc2C(=O)N(Cc2cc(F)cc(C(F)(F)F)c2)[C@H]1c1ccc(CO)cc1 | 0.148 | -0.823 | -0.0996 | -0.762 | -1 | -0.381 | 1.06 | -0.0411 (inactive) | -0.317 | -0.218 | -0.264 | 0.0042 (inactive) | -0.793 (inactive) | 0.29 (inactive) | 2.29 | 0.463 (inactive) | -0.0998 | -1.08 | -1.13 | -0.278 |
| N#Cc1ccc(C(O)C2C=CC3C(=O)N(c4ccccc4)C(=O)C3N2Nc2ccccc2)cc1 (stereo not given) | 0.396 | 0.0518 | 0.129 | 0.77 | 1.32 | 1.19 | 1.08 | -0.627 (inactive) | 0.833 | -0.069 | 0.0016 | 0.953 (inactive) | -0.145 (inactive) | -0.248 (inactive) | 2.62 | 0.445 (inactive) | 0.443 | -0.383 | 0.744 | 0.104 |
| CCOC(=O)C[C@H]1[C@H](OC(=O)c2ccc(C(=O)c3ccccc3)cc2)[C@@H](NC(=O)Cc2ccc(OC)cc2)c2cc(OCCCO)ccc2N1C(=O)c1ccccc1 | -0.045 | 0.135 | -0.107 | 0.172 | 0.227 | -0.104 | 0.676 | -0.587 (inactive) | 0.518 | -0.0994 | 0.139 | -0.12 (inactive) | 0.169 (inactive) | -0.378 (inactive) | 1.19 | -0.978 (inactive) | 0.0759 | 0.359 | -0.0979 | -0.0219 |
| COCCCNC(=O)[C@]1(CCS(=O)(=O)c2ccccc2)N=C(c2ccc(OCCCO)cc2)O[C@@H]1c1ccccc1N=[N+]=[N-] | 1.42 | 0.769 | 0.263 | 1.11 | 0.984 | 0.977 | 1.01 | 4.31 (inactive) | 1.98 | -0.202 | 1.38 | 0.371 (inactive) | 0.61 (inactive) | 3.42 (inactive) | 2.93 | 0.464 (inactive) | 0.106 | -0.122 | 0.349 | 0.287 |
| COC(=O)[C@@]1(Cc2ccc(F)cc2)[C@H]2c3cc(C(=O)N(C)C)n(Cc4cc(F)cc5c4OCOC5)c3C[C@H]2CN1C(=O)c1ccccc1 | 0.149 | 0.199 | -0.0002 | 0.964 | 1.56 | 1.81 | 1.27 | -1.82 (inactive) | 1.03 | -0.319 | 1.17 | -1.23 (inactive) | 0.446 (inactive) | 1.78 (inactive) | 3.32 | -0.375 (inactive) | 0.44 | 0.378 | 1.04 | 0.118 |
| CC(C)(C)N1CC=CC23O[C@@H]4C=CCCOC(=O)C4[C@H]2C(=O)N(CCO)[C@@H]3C1=O (stereo not given in full) | -0.0666 | -0.46 | -0.132 | -0.133 | -0.717 | 0.767 | 1.48 | 0.22 (inactive) | -0.474 | -0.236 | 0.13 | -0.125 (inactive) | -0.229 (inactive) | -0.0913 (inactive) | -1.67 | 0.976 (inactive) | -0.267 | -0.365 | -0.696 | -0.112 |
